# Reference: PubChem BioAssay AID504406 (Broad Institute, 2011)
# Among all 320,000 compounds or so, about 190 (0.059%) were called active. Rule as the data show it: active = inhibition above about 10% (passing the limit was not always enough); inconclusive = no clear call, values can overlap the other calls. Shown is part of a subset that was picked to be rich in actives.
# Biological target: UDP-galactopyranose mutase (Mycobacterium tuberculosis (strain ATCC 25618 / H37Rv)) (UniProt P9WIQ1)
# Assay: M. tuberculosis UGM enzyme inhibitors, primary screen, biochemical, fluorescence polarization, single point (AID 504406)
# Conditions: purified UGM, fluorescence polarization probe displacement; at 10 µM; active compounds read high
# Chain of UDP-galactopyranose mutase (Mycobacterium tuberculosis (strain ATCC 25618 / H37Rv)) (P9WIQ1 whole entry, looked up): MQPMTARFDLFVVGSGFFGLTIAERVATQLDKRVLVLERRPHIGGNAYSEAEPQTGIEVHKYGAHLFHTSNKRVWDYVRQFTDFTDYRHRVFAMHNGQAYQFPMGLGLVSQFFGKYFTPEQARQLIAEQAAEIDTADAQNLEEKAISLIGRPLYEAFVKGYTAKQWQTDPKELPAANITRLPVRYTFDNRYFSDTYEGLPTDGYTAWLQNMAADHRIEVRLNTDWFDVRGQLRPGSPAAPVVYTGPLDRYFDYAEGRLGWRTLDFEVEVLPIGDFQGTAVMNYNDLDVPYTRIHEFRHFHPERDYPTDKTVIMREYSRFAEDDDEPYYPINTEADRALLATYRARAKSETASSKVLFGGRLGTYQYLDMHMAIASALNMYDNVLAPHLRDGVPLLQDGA
row,SMILES,inhibition
1,Nc1nc(NC(=O)/C=C/c2ccc(F)cc2)nn1-c1ccccc1,-1.05% (inactive)
2,NC1=NC(=O)C(Cc2cccc(Cl)c2)S1 (stereo not drawn),-2.61% (inactive)
3,CCCCN(CC)CCNC(=O)CCNC(=O)Cn1ccc2ccccc2c1=O,0.375% (inactive)
4,CCN(CC)CCn1cnc2c1c(=O)n(CCOC(=O)c1cc(OC)c(OC)c(OC)c1)c(=O)n2C,0.786% (inactive)
5,Cc1cc(C)n(CCC(=O)N2CCN(S(=O)(=O)c3ccc(C)c(C)c3)CC2)n1,-2.44% (inactive)
6,Cc1ccc(NC(=O)Cc2nnc(SCC(=O)Nc3nncs3)n2C)cc1,1.58% (inactive)
7,O=C(C[n+]1cc(Br)cc2ccccc21)c1ccc(F)cc1,-0.457% (inactive)
8,COCCCNC(=O)CC1C[C@H](C(=O)N2CCCCC2)[C@@]2(CCc3ccccc3)c3[nH]c4ccccc4c3CCN2C1=O (stereo partly drawn),-1.3% (inactive)
9,CN1C(=O)CC(N2CCN(c3ccccn3)CC2)C1=O (stereo not drawn),-2.59% (inactive)
10,CC(C)(C)c1cc[n+](-c2[nH]c(=O)sc2/C=N/N=C(\[O-])c2ccccc2)cc1,0.838% (inactive)
11,CC1CCC2(CC1)NC(=O)N(CC(=O)c1cccn1C)C2=O (stereo not drawn),-1.14% (inactive)
12,COC(=O)c1c(NC(=O)COc2ccc(Cl)cc2Cl)sc2c1CC(C)(C)NC2(C)C,-3.8% (inactive)
13,COc1cccc(CNC(=O)CCC2CCCN(C(=O)c3ccoc3C)C2)c1 (stereo not drawn),-0.384% (inactive)
14,CCCn1nnnc1NCc1ccc(CC)cc1,-1.05% (inactive)
15,Oc1ccc(-c2onc3ccc(Cl)cc23)cc1,-1.19% (inactive)
16,CCOC(=O)c1c(NC(=O)CN2C(=O)NC3(CCC(C)CC3)C2=O)sc(C)c1CC (stereo not drawn),-4.1% (inactive)
17,CC(=O)c1nn(-c2cccc(Br)c2)cc1C(=O)c1cccc2ccccc12,2.24% (inactive)
18,COc1ccc(OC)c(C2N(c3ccccn3)C(=O)C3CCCN32)c1 (stereo not drawn),-1.67% (inactive)
19,O=c1c2ccccc2cnn1Cc1n[nH]c(=S)n1-c1ccccc1F,-0.397% (inactive)
20,COc1ccc(OC)c(CCNC(=O)CCn2ccc3cc(S(=O)(=O)N4CCCC4)ccc32)c1,-0.0435% (inactive)
21,CCN(C(=O)COC(=O)CCC(=O)c1cccs1)C1CCCCC1,0.798% (inactive)
22,C=CC[C@@H](CC(=O)NCCO)C(=O)N[C@H](C)COC(=O)[C@@H](CC=C)CC(=O)OC(C)(C)C,-0.634% (inactive)
23,COc1cccc2cc(/C(C)=N/NC(=O)c3ccco3)oc12,1.34% (inactive)
24,COC(=O)C1=C(C(=O)OC)[C@@H]2N(C)c3ccccc3[C@@]23C[C@@H](C(=O)OC)N(C(C)=O)C3=N1,-0.842% (inactive)
25,CCN1C(=NCc2ccc(OC)cc2)N[C@@H](CCc2ccccc2)[C@H](C(=O)NCc2ccc(OC)cc2)[C@H]1C,0.311% (inactive)
26,CC(C)c1csc(CN2CCC(CO)(Cc3ccccc3)CC2)n1,1.24% (inactive)
27,CC(C)N(C(=O)Cn1cc(SCC(=O)N2CCCC2)c2ccccc21)C(C)C,0.81% (inactive)
28,CC(C)CCNc1nc(N2CCCC2)c2c(c1C#N)CCN(C)C2,3.98% (inactive)
